Assay results taken from PubChem BioAssay (NCI).
This is part of a sample that, as a whole, favours compounds with a hit. Of some 83,000 tested, about 20% had one in any assay.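 Step 1: grow cells in 96-well plates. Step 2: add test compound at a single concentration. Step 3: incubate 48 h. Step 4: record percent growth.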 Values without a mark were called inactive. Active and inactive are the calls of the source. How the source made its calls: active means growth percent below 10; inactive means the rest.

Tested on: MDA-MB-468 breast
Assay: NCI-60 one-dose screen, 48 h (100 = growth as untreated, 0 = no growth, -100 = all killed)
Conditions: 10 µM unless noted

With `COC(=O)CCCCCCCCC1(C)C=CC(C(C)O)=CC1` (stereo not given) as the compound, how does the growth read?
The growth was 107%.

How did the growth turn out when `O=C(CN1C(=O)S/C(=C\C(Cl)=C\c2ccccc2)C1=O)NCCc1ccc(O)cc1` was run?
Its growth is 17.3%.

How did the growth turn out when `CC[C@]12C=CCN3CC[C@@]4(c5ccc(OC)cc5N(C)[C@H]4[C@@](O)(C(=O)OC)[C@@H]1OC(=O)CCC(=O)N[C@@H](Cc1c[nH]c4ccccc14)C(=O)OC)[C@@H]32` was run?
The growth was -20.8% (active).

How did the growth turn out when `Nc1ncnc2c1N=C(c1ccc(F)cc1)CC(c1sc(Cl)nc1Cl)N2` (stereo not given) was run?
Its growth is 91.4%.

With `COc1ccc(OC)c(/C=C2\COc3ccc(O)cc3C2=O)c1` as the compound, how does the growth read?
The growth was 82.7%.

For `O=C(CSc1nnc(-c2cnccn2)n1-c1ccccc1)c1ccc(Cl)cc1`, which growth is on record?
The growth was 97.6%.

For `c1cc2c(cc1-c1cnc3nonc3n1)OCO2`, which growth is on record?
Its growth is 84.6%.

How did the growth turn out when `N#C/C(=C\c1ccc(Br)cc1)n1nnc2cc(Cl)c(Cl)cc21` was run?
Its growth is -5.24% (active).

For `CCCCCCCCCCCCS(=O)CC(C)O` (stereo not given), which growth is on record?
The growth was 106%.

For `COc1ccc(CNC(=O)C(O)C(Cc2ccccc2)NC(=O)c2[nH]c3ccccc3c(=O)c2C)cc1OC` (stereo not given), which growth is on record?
Its growth is 102%.

`C=CCn1c(SCC(=O)c2ccc(Br)cc2)nnc1-c1c[nH]c2ccccc12` was tested. Which growth did it give?
Its growth is 86.9%.

With `CC1CC(=O)C2=C(C1)Nc1ccc(Br)cc1CC2c1c[nH]c2ccc(Br)cc12` (stereo not given) as the compound, how does the growth read?
Its growth is -3.65% (active).

How did the growth turn out when `O=C(Nc1ccc2c(c1)OCCO2)C(=O)c1c[nH]c2ccccc12` was run?
Its growth is -0.365% (active).

For `O=C1c2cc3c(cc2-c2c1c1ccc(Cl)cc1c(=O)n2C[C@H](O)[C@@H](O)[C@H](O)CO)OCO3`, which growth is on record?
Its growth is -63.4% (active).

`O=c1[nH]c(-c2ccncc2)nc2sc3c(c12)CCCCCC3` was tested. Which growth did it give?
The growth was 99.2%.

`Cn1cc(-c2csc(-c3cn(CCN)c4ccc(F)cc34)n2)c2cccnc21` was tested. Which growth did it give?
The growth was 20.2%.

For `CCC(C)N(CCNc1cc(OC)cc2cccnc12)CC(C)C` (stereo not given), which growth is on record?
Its growth is -52.5% (active).

For `N#C/C(=C\c1ccc(Cl)cc1Cl)C(N)=O`, which growth is on record?
Its growth is 96.3%.

`NC(=O)c1ccc(-c2c3ccccc3cc3c2ccc2ccccc23)cc1` was tested. Which growth did it give?
Its growth is -11.3% (active).

`COc1ccc(NC(=O)c2ccc3c(c2)nc(-c2cc4ccccc4[nH]c2=O)n3-c2cc(C(C)(C)C)[nH]n2)cc1` was tested. Which growth did it give?
The growth was 95%.

`COc1ccc(N=Nc2cc(OC)c(OC)c(OC)c2)cc1` was tested. Which growth did it give?
The growth was 80.9%.

`O=S1(=O)N(CCNc2nccc(-c3c(-c4cccc(O)c4)nc4sccn34)n2)CCN1Cc1ccccc1` was tested. Which growth did it give?
Its growth is 94.4%.

For `CCN(CC)CCCN1C(=O)c2c(c(C)c3c(oc4ccc(OC)cc43)c2C)C1=O`, which growth is on record?
The growth was 103%.

Which growth does the source give for `C=C(C)CCCC(C)CC#N` (stereo not given) here?
The growth was 93.3%.

With `COc1ccc(-c2no[n+]([O-])c2Nc2ccccc2Br)cc1` as the compound, how does the growth read?
The growth was 93.3%.

With `O=C1c2c(O)cc(O)cc2O[C@@H](c2ccc(O)cc2)[C@@H]1c1c(O)cc(O)c2c(=O)cc(-c3ccc(O)c(O)c3)oc12` as the compound, how does the growth read?
The growth was 113%.

For `CC(CN)[C@@H]1CC[C@]2(CO)CC[C@]3(C)[C@H](CC[C@@H]4[C@@]5(C)CCC(N)C(C)(C)[C@@H]5CC[C@]43C)[C@@H]12` (stereo not given in full), which growth is on record?
The growth was 6.19% (active).

How did the growth turn out when `CC/C=C\C[C@H](O)C/C=C1/C(=O)C=C[C@@H]1C/C=C\CCCC(=O)NC` was run?
Its growth is -47.4% (active).

With `CCCCCCCCC(=O)OCCCC(CCC(CCC1CCCO1)OC(=O)CCCCCCCC)OC(=O)CCCCCCCC` (stereo not given) as the compound, how does the growth read?
The growth was 111%.

With `Cc1nn(-c2ccccc2)c2ncnc(N/N=C/c3cccc(O)c3)c12` as the compound, how does the growth read?
Its growth is -0.147% (active).

`COc1ccc(C(=O)n2nc(-c3ccccc3)nc2N)cc1OC` was tested. Which growth did it give?
The growth was 68.8%.

Which growth does the source give for `COc1ccc(S(=O)(=O)N2CCCCC2)cc1NC(=O)c1[nH]c(C)c2c1CCCCC2=O` here?
Its growth is -2.19% (active).

With `COc1ccc2nc(C)cc(Nc3ccccc3O)c2c1` as the compound, how does the growth read?
The growth was 63.5%.

`CN(C)CCCOc1cccc(NC2=C(Cl)C(=O)C(Nc3cccc(OCCCN(C)C)c3)=C(Cl)C2=O)c1` was tested. Which growth did it give?
Its growth is -57.3% (active).

Which growth does the source give for `O=C(/C(=C(\C(=O)c1ccccc1)c1ccccc1)c1ccccc1)c1ccccc1` here?
Its growth is 47.9%.

`Cc1cc2ccccc2c[n+]1CC(=O)c1ccc(-c2ccccc2)cc1` was tested. Which growth did it give?
Its growth is 13.3%.

How did the growth turn out when `C[C@]12CCc3nc(Nc4cccc(O)c4)sc3C1=CC[C@@H]1[C@@H]2CC[C@]2(C)/C(=N\NC(N)=S)CC[C@@H]12` was run?
Its growth is -32.7% (active).

How did the growth turn out when `O=C1c2c(c3c4cc(Br)ccc4[nH]c3c3ccc4ccccc4c23)C(=O)N1O` was run?
Its growth is 62.1%.

For `O=C(Nc1ncc(Cc2ccccc2)s1)c1cc(-c2ccccc2)nc2ccccc12`, which growth is on record?
The growth was 103%.

For `Cc1cc(C)c([I+]c2c(C)cc(C)cc2C)c(C)c1`, which growth is on record?
Its growth is -41.9% (active).
